NPR1 activator – GC-A (human) enzyme activation; actives 0.14% (n = 370,000); P16066; HEK293 GC-A cells, cGMP TR-FRET, EC30 ANP; 0% at EC30 ANP, 100% saturating ANP; activation, % at 10 µM; AID 1671463; in the data active means activation above about 40%
NPR2 activator – GC-B (human) receptor activation. AID 1920062. HEK293-GC-B cells, CNP EC30, cGMP TR-FRET; 0% at EC30 CNP, 100% saturating CNP. activation, % at 10 µM. actives 0.11% (n = 370,000);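 active means activation at 10 µM reaching about 35% in either raw or pattern-adjusted values, limit read from the data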
Target sequence (P20594 whole entry, looked up): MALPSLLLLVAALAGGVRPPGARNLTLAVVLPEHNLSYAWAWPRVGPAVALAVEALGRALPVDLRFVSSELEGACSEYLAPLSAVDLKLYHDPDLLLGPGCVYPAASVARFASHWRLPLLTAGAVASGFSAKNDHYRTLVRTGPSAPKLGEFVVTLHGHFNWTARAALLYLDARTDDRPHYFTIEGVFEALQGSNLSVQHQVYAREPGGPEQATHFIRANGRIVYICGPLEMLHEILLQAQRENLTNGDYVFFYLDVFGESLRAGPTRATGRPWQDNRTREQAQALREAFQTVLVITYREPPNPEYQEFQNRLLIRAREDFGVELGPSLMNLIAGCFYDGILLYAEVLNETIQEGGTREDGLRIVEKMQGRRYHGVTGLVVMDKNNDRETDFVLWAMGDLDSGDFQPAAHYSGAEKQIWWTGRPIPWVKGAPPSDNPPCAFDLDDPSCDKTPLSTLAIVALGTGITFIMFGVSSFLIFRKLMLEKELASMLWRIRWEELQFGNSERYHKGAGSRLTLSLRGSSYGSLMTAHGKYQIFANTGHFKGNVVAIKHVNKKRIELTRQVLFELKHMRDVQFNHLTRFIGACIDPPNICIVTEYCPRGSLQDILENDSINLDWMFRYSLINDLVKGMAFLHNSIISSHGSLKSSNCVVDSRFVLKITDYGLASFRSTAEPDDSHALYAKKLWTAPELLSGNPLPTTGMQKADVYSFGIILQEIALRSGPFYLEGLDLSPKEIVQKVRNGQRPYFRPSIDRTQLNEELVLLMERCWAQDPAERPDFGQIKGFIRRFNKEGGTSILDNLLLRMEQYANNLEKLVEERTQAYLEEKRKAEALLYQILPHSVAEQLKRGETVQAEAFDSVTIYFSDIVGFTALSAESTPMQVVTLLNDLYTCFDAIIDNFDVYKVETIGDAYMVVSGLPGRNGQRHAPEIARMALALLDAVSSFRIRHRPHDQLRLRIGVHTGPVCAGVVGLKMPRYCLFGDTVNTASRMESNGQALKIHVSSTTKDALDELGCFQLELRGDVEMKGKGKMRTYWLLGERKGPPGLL
TLR9-MyD88 inh – TLR9-MyD88 interaction inhibition; inhibition, % at 4.98 µM; AID 504734; actives 0.21% (n = 340,000); CHO BLA complementation TLR9-MyD88, CCF4 FRET ratio;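 active means inhibition above the mean over all tested compounds plus 3 SD, cut at about 21% in these data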;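 further: 0% = DMSO only wells and 100% = clavulanate BLA inhibitor control wells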
TLR4 MyD88 comp – inhibitors of human TLR4-MyD88 binding; HeLa CL3-4 TLR4/MyD88 BLA complementation, FRET ratio; inhibition, % at 8.4 µM; actives 0.18% (n = 200,000); AID 861; in the data active means inhibition above about 25%;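 further: 0% = vehicle and 100% = reference inhibitor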
NOD2 RIPK2 PPI – blocks binding of human NOD2 to RIPK2; CHO BLA complementation NOD2-RIPK2, CCF4 ratio; actives 0.38% (n = 360,000); AID 624267; inhibition, % at 4.98 µM; O43353; in the data active means inhibition above about 21%;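 further: 0% = vehicle only and 100% = reference blocker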
Neddyl block – blocks human cullin neddylation; actives 0.58% (n = 360,000); P61081+Q13564; inhibition, % at 25 µM; TR-FRET cullin neddylation, biochemical; in the data active means inhibition above about 36%
* marks the source's active call; other numbers are inactive results. Shown are actives, neighbours in structure and some others; about 1.2% of the full set was active somewhere.

What do the screens show for `CC(C)(C)c1ccc(-c2nnc(SCC(=O)Nc3ccc(S(=O)(=O)Nc4nccs4)cc3)n2Cc2ccco2)cc1`?
NPR1 activator: -2; NPR2 activator: 7

How did COc1ccccc1NC(=O)c1nc(S(=O)(=O)Cc2ccccc2)ncc1Cl do in these assays?
NPR1 activator: 27; NPR2 activator: 2; TLR9-MyD88 inh: 12; NOD2 RIPK2 PPI: 14; Neddyl block: 1

What do the screens show for `O[C@H](COc1ccc(F)cc1)CN1CCC(C(O)(c2ccccc2)c2ccccc2)CC1`?
NPR1 activator: -3; NPR2 activator: -4

Results for COc1ccc(Nc2c3c(c(C#N)c4nc5ccccc5n24)CCC3)cc1 ?
NPR1 activator: 41*; NPR2 activator: 28; TLR9-MyD88 inh: -2; TLR4 MyD88 comp: -18; NOD2 RIPK2 PPI: -4; Neddyl block: 12

How did CCC(C)COC(=O)C(C#N)c1nc2ccccc2nc1N1CCCCC1 (configuration not stated) do in these assays?
NPR1 activator: 1; NPR2 activator: -6; TLR9-MyD88 inh: -5; TLR4 MyD88 comp: -2; NOD2 RIPK2 PPI: -5; Neddyl block: 24

Results for Fc1ccccc1-c1n[nH]c(=S)n1N=Cc1ccc(-c2ccccc2)cc1 ?
NPR1 activator: -4; NPR2 activator: -8

How did CCN(CC)S(=O)(=O)c1ccc2c3c(cccc13)C(=O)N2 do in these assays?
NPR1 activator: 3; NPR2 activator: 0; TLR9-MyD88 inh: -2; TLR4 MyD88 comp: 5; NOD2 RIPK2 PPI: -1; Neddyl block: 49*

Results for COc1cccc(C2=CC(c3ccccc3)n3nnnc3N2)c1 (configuration not stated) ?
NPR1 activator: 9; NPR2 activator: 12; TLR9-MyD88 inh: 8; TLR4 MyD88 comp: 0; NOD2 RIPK2 PPI: 4; Neddyl block: 14

What do the screens show for `N#CCCN1CCN(C(=S)c2ccc(-c3cc(Cl)ccc3Cl)o2)CC1`?
NPR1 activator: 4; NPR2 activator: 97*; TLR9-MyD88 inh: -13; TLR4 MyD88 comp: -6; NOD2 RIPK2 PPI: 5; Neddyl block: -23

What do the screens show for `C[C@@H]1[C@H](c2ccccc2)OC(O)([C@H](Cc2ccccc2)NC(=O)OC(C)(C)C)CN1C` (some centres not stated)?
NPR1 activator: -3; NPR2 activator: -6

Results for O=C1NC(Cc2ccc(O)cc2)c2nc3ccc(F)cc3c(=O)n2-c2cc3ccccc3cc21 (configuration not stated) ?
NPR1 activator: 0; NPR2 activator: 65*; TLR9-MyD88 inh: -2; NOD2 RIPK2 PPI: 0; Neddyl block: -11

Results for C/C(=N\NC(=S)NCC(C)(C)C)c1cc(F)cc(F)c1O ?
NPR1 activator: -3; NPR2 activator: -10; TLR9-MyD88 inh: 9; NOD2 RIPK2 PPI: -4; Neddyl block: 45*

What do the screens show for `O=C(N/N=C/c1ccc[nH]1)c1ccc(COc2cccc3cccnc23)cc1`?
NPR1 activator: 0; NPR2 activator: -5; TLR9-MyD88 inh: 1; TLR4 MyD88 comp: -1; NOD2 RIPK2 PPI: 4; Neddyl block: 49*

Results for O=C(Cn1ncc2c3ccccc3n(Cc3ccccc3F)c2c1=O)NCC1CCCO1 (configuration not stated) ?
NPR1 activator: 31; NPR2 activator: 36*; TLR9-MyD88 inh: 0; NOD2 RIPK2 PPI: 3; Neddyl block: 11

How did C=CCSc1nnc2nc3c(nn12)c1cc(C)ccc1n3CC=C do in these assays?
NPR1 activator: 50*; NPR2 activator: 51*; TLR9-MyD88 inh: 2; TLR4 MyD88 comp: 5; NOD2 RIPK2 PPI: 2; Neddyl block: -24

How did CN=C1S/C(=C/c2cc(C)n(-c3ccc(Cl)cc3F)c2C)C(=O)N1C do in these assays?
NPR1 activator: -20; NPR2 activator: -26

How did CCOc1cc(/C=C2/C(=O)ON=C2C)ccc1OCc1ccccc1 do in these assays?
NPR1 activator: 43*; NPR2 activator: 37*; TLR4 MyD88 comp: 9

What do the screens show for `CCOc1ccc2c(CC)cc(=O)oc2c1OCC`?
NPR1 activator: 0; NPR2 activator: 8; TLR9-MyD88 inh: 3; TLR4 MyD88 comp: 2; NOD2 RIPK2 PPI: -8

How did CC1(C)CC(NC(=O)c2ccc(F)cc2)CC(C)(C)N1 do in these assays?
NPR1 activator: -6; NPR2 activator: 0; TLR9-MyD88 inh: 0; NOD2 RIPK2 PPI: -6; Neddyl block: 1

What do the screens show for `O=C(Cn1ncc2c3ccccc3n(Cc3ccccc3F)c2c1=O)N1CCN(c2ccccn2)CC1`?
NPR1 activator: 22; NPR2 activator: 41*; TLR9-MyD88 inh: 0; NOD2 RIPK2 PPI: -4; Neddyl block: -74

Results for Cc1[nH]c(=O)c(C#N)c2c1CCCC2 ?
NPR1 activator: 2; NPR2 activator: 1; TLR9-MyD88 inh: -17; TLR4 MyD88 comp: 2; NOD2 RIPK2 PPI: -12; Neddyl block: 9

What do the screens show for `COc1ccc(-c2nc3ccccc3n2Cc2ccc(C)cc2)cc1`?
NPR1 activator: 63*; NPR2 activator: 48*; TLR9-MyD88 inh: 10; TLR4 MyD88 comp: -7; NOD2 RIPK2 PPI: -5; Neddyl block: 14

Results for O=C(NCc1ccco1)c1ccc(COc2cc(Cl)ccc2Cl)cc1 ?
NPR1 activator: 41*; NPR2 activator: 5; TLR9-MyD88 inh: 8; TLR4 MyD88 comp: -8; NOD2 RIPK2 PPI: 4; Neddyl block: -1

Results for CCCCCSc1nc(N2CCOCC2)c2c(c1C#N)CC(C)(C)OC2 ?
NPR1 activator: 44*; NPR2 activator: 47*; TLR9-MyD88 inh: 3; TLR4 MyD88 comp: -6; NOD2 RIPK2 PPI: -9; Neddyl block: -56

How did O=C(NC1CCCCN(Cc2cccc(Cl)c2)C1=O)c1cccs1 (configuration not stated) do in these assays?
NPR1 activator: -1; NPR2 activator: -6

What do the screens show for `CC1=C(C(=O)N2CCOCC2)C(c2cc(C)ccc2C)NC(=S)N1` (configuration not stated)?
NPR1 activator: 6; NPR2 activator: 1; TLR9-MyD88 inh: 1; TLR4 MyD88 comp: -2; NOD2 RIPK2 PPI: -7; Neddyl block: 0

How did Cc1ccc(S(=O)(=O)N2CCN(CC(=O)N/N=C\c3ccc(Cl)c([N+](=O)[O-])c3)CC2)cc1 do in these assays?
NPR1 activator: -11; NPR2 activator: -1; TLR9-MyD88 inh: 5; TLR4 MyD88 comp: -7; NOD2 RIPK2 PPI: 12; Neddyl block: -21

What do the screens show for `CC(Oc1ccccc1F)C(=O)NNC(=O)CC(C)c1ccccc1` (configuration not stated)?
NPR1 activator: 0; NPR2 activator: 3; TLR9-MyD88 inh: 6; NOD2 RIPK2 PPI: -5; Neddyl block: 7

What do the screens show for `CCc1ccc(Nc2nnc(SC3CCOC3=O)s2)cc1` (configuration not stated)?
NPR1 activator: 48*; NPR2 activator: 1; TLR9-MyD88 inh: -2; TLR4 MyD88 comp: 11; NOD2 RIPK2 PPI: -1; Neddyl block: 5

Results for CCc1c(-c2ccc(OC)cc2)ncn1CCc1ccccc1OC ?
NPR1 activator: -7; NPR2 activator: -6

Results for CCNc1oc(/C=C/c2ccc(OCC)cc2)nc1C#N ?
NPR1 activator: -5; NPR2 activator: -5; TLR9-MyD88 inh: 0; NOD2 RIPK2 PPI: -16; Neddyl block: 47*

What do the screens show for `NC(=S)Nc1cc2ccccc2c2ccccc12`?
NPR1 activator: 9; NPR2 activator: -2; TLR9-MyD88 inh: 2; TLR4 MyD88 comp: 2; NOD2 RIPK2 PPI: -11; Neddyl block: -31
